Sampled rows, rich in hits. Any-hit rate of the full collection: about 3%.
TWEAK-Fn14 inh: inhibitors of TWEAK-Fn14 interaction signaling; inhibition, % at 10 µM; TWEAK-stimulated Fn14 reporter cells, luciferase luminescence, 8 h; 2% of 360,000 active; in the data active = inhibition above about 50%
TROY NFkB inh: inhibitors of TROY-dependent NF-kB signaling. inhibition, % at 10 µM. 0.98% of 360,000 active. Q293 LMP1-TROYcd NF-kB luciferase reporter, 4 h;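 active = compounds whose plate-normalised and pattern-corrected inhibition of the luciferase reporter signal at the single screening dose is 50% or more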
MITF act: increases MITF-driven TRPM1 promoter luciferase signal. SK-MEL-5 TRPM1-promoter luciferase, 24 h; % of positive control, neutral wells = 0. 0.75% of 300,000 active. activation, % at 12.5 µM;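 active = mean activation of at least 80% with every replicate also reaching 80%; inconclusive = mean reaches 80% but some replicate falls short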;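 note: 0% = neutral control wells and 100% = parthenolide positive control wells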
TRPM1 prom inh: MITF TRPM1 promoter inhibition in SK-MEL-5 cells; 0.83% of 330,000 active; inhibition, % at 12.5 µM; AID 488899; SK-MEL-5 TRPM1 promoter luciferase, 24 h;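 active = mean inhibition across replicates of 60% or more, whatever share of single replicates reaches that level; inconclusive = some that reach 60%, reason not given; inactive = mean inhibition across replicates below 60%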
LGR2 inh: inhibitors of bursicon-induced Drosophila LGR2 receptor cAMP signaling. HEK293 LGR2, CRE-luciferase, bursicon-stimulated, 4 h. 0.35% of 380,000 active. AID 720647. inhibition, % at 9.99 µM;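 active = drop in luminescence signal, shown as inhibition above about 50% in the replicate tests, limit read from the data, passing the limit was not always enough; inconclusive = probably only some replicates passing the limit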;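 note: agonist challenge used bursicon conditioned medium at about half maximal strength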
LMP1 NFkB inh: Epstein-Barr LMP1 NF-kappaB reporter inhibition. LMP1-induced NF-kappaB luciferase reporter cells, luminescence. inhibition, % at 12.5 µM. 0.69% of 350,000 active; in the data active = inhibition above about 41%; inconclusive = no clear call, values can overlap the other calls;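 note: 0% = neutral control wells and 100% = reference inhibitor control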
* hit, by the source's call; ? = inconclusive; · = no result shown.

SMILES	TWEAK-Fn14 inh	TROY NFkB inh	MITF act	TRPM1 prom inh	LGR2 inh	LMP1 NFkB inh
O=C(N/N=C/c1ccccc1O)NC12CC3CC(CC(C3)C1)C2	-9.8	2.0	136.0*	-131.4	-68.1	-31.6
CCCN1C[C@H](C)[C@@H](OC)CN(C)C(=O)c2ccc(NC(=O)C3CC3)cc2OC[C@H]1C	·	·	·	·	5.0	·
Cc1ccc(S(=O)(=O)Nc2ccc3c(c2)C(=O)N([C@H](C)CO)C[C@H](C)[C@@H](CN(C)C(=O)C2CCCCC2)OCCCC[C@@H](C)O3)cc1	·	·	·	·	3.7	·
COc1ccc2oc(C(=O)C3CC3)c(N)c2c1	-24.4	-20.8	75.4	-70.3	·	-34.2
COc1ccc(C(=O)/C=C/c2cn(CN3CCN(C)CC3)c3ccccc23)cc1	21.3	-49.0	95.0*	-92.8	·	-47.4
C/C=C/c1ccc([C@@H]2[C@H](CO)N(CC3CC3)C23CN(C(=O)COC)C3)cc1	·	·	·	·	2.7	·
COc1ccc(C(=O)/C=C/C(=O)N(Cc2ccccc2OC)C(C(=O)NC2CCCCC2)c2ccncc2)c(O)c1 (centres undefined)	-2.4	15.2	1.0	-2.6	0.8	8.7
C#CCOCCOCCOCCNc1nc(N2CCN(C(=O)CCCCCCCCCCNC(=O)[C@H](CO)n3cc(CCCSC)nn3)CC2)nc(N2CCN(C(=O)CCCCCCCCCCNC(=O)[C@H](CCCN=C(N)N)n3cc(C[C@@H](C)CC)nn3)CC2)n1	-8.6	-2.4	-88.2	88.6*	·	0.0
CCC1CCCCN1C(=O)CCCOc1ccccc1 (centres undefined)	50.0*	50.1*	50.2	-47.9	·	-23.1
COc1ccc(NC(=O)Nc2ccc3c(c2)C(=O)N([C@@H](C)CO)C[C@H](C)[C@@H](CN(C)C(=O)Nc2ccc(C(F)(F)F)cc2)OCCCC[C@H](C)O3)cc1	·	·	·	·	5.7	·
Nn1c(COc2ccc(Cl)cc2)nc2ccccc2c1=O	-67.2	-73.1	98.8*	-94.9	-23.6	-11.6
Cc1ccccc1NC(=O)C(C)Sc1nnc(CN2CCCC2)n1Cc1ccccc1 (centres undefined)	-5.9	9.6	·	·	3.0	3.7
O=C(C[C@@H]1C=C[C@@H](NS(=O)(=O)c2ccccc2)[C@@H](CO)O1)NCc1ccncn1	·	·	·	·	-13.3	·
O=C(CNC(=O)c1cccs1)c1ccc(F)cc1	52.0*	18.9	0.1	-6.0	-43.9	21.3
C/C(=C\C(=O)Nc1cc(C)on1)c1ccccc1	-16.2	-11.3	81.9*	-79.4	·	-3.5
CCc1ccc(-c2nc(CN3CCC(C(=O)NCCN(CC)c4ccccc4)CC3)c(C)o2)cc1	-44.1	20.5	-65.3	66.5*	·	-63.5
O=C(CNC(=O)c1ccccc1)N/N=C/C=C/c1ccccc1	6.9	-9.2	-6.6	6.7	2.2	0.9
CC(=O)Nc1ccc(S(=O)(=O)/N=C2\C(=O)c3ccccc3C([O-])=C2n2cc[n+](-c3ccccn3)c2)cc1	12.2	6.0	-47.4	48.5	5.4	38.8
O=C(OCCc1cc2ccccc2c(=O)o1)c1cccs1	-14.5	-46.2	92.9*	-70.6	-99.6	-9.2
CC(C)(C)OC(=O)NCCCCCc1cn([C@@H](CO)C(=O)NCCCCCCCCCCC(=O)N2CCN(C(=O)OC(C)(C)C)CC2)nn1	103.3*	73.3*	-52.3	58.4	·	15.2
O=C(Nc1ccc2nc(-c3cccs3)[nH]c2c1)c1ccco1	-14.2	-35.0	102.5*	-100.1	-39.2	-9.8
CCCn1cnc2cc(NCc3ccc(Br)cc3)ccc21	19.4	38.5	45.8	-63.1	-102.7	-12.6
COc1ccc(/C=C2\CCn3c2nc2ccccc2c3=O)cc1OC	-26.3	-59.9	93.9*	-92.7	·	-21.7
CO[C@H](CN(C)C(=O)C1CCOCC1)[C@H](C)CN([C@H](C)CO)S(=O)(=O)c1ccccc1	·	·	·	·	-30.0	·
COc1ccc(C(=O)n2c(C)c(CCO)c(=O)n2C)cc1	22.9	21.4	-16.4	17.1	·	-2.4
SMILES	TWEAK-Fn14 inh	TROY NFkB inh	MITF act	TRPM1 prom inh	LGR2 inh	LMP1 NFkB inh
CN(C)c1ccc(N=C/C=C2/N(C)c3ccccc3C2(C)C)cc1	60.7*	29.9	-4.4	5.2	-6.5	-0.7
Nc1c(-c2ccccc2)cnn1-c1ccc(C(=O)O)cc1	54.2*	-28.9	40.6	-39.5	-47.5	-23.7
O=C1/C(=C/c2cccnc2)SC(=S)N1c1ccc(F)cc1	23.7	-12.9	-0.6	-2.1	16.1	-5.2
Cc1ccc(S(=O)(=O)N(C)C[C@H]2Oc3c(NS(=O)(=O)c4ccc(Cl)cc4)cccc3C(=O)N([C@H](C)CO)C[C@H]2C)cc1	·	·	·	·	35.0	·
Oc1ccc2ccccc2c1C=NNc1ccccn1	15.7	-44.1	11.2	-8.2	-1.0	57.6*
CNC[C@@H]1Oc2ccc(NS(=O)(=O)c3ccc(OC)cc3)cc2CC(=O)N([C@@H](C)CO)C[C@@H]1C	·	·	·	·	0.2	·
O=C(c1cccc(F)c1)N1CCN(c2cccc(Cl)c2)CC1	1.6	-10.3	·	17.2	·	44.7*
CS(=O)(=O)Nc1cccc(NC(=O)c2cccc3c(-c4cccnc4)coc23)c1	15.4	-2.2	·	·	·	·
CC1=CC(=NOC(=O)/C=C/c2ccccc2)C=C(C)C1=O	11.9	-12.1	-1.3	1.9	·	59.3*
C[C@H](NC(=O)C[C@@H]1C[C@@H]2c3cc(NS(=O)(=O)c4ccc(F)cc4)ccc3O[C@@H]2[C@H](CO)O1)c1ccccc1	·	·	·	·	5.9	·
O=C(CN(C1CCCCC1)S(=O)(=O)c1ccc(Br)cc1)NCc1cccnc1	5.8	-9.2	1.9	-3.9	33.1	0.8
CC(=NNC(=S)N1CCCCC1)c1cccc(C)n1	-39.2	6.8	-43.9	44.2	2.7	68.6*
C[C@H](CO)N1C[C@H](C)[C@@H](CN(C)C(=O)Nc2ccc3c(c2)OCO3)OCCCC[C@H](C)Oc2ccc(NC(=O)Nc3ccccc3)cc2C1=O	·	·	·	·	-3.3	·
COc1ccc(N/C=C/C(=O)c2ccccc2)cc1	89.6*	39.8	·	13.7	65.3*	1.7
Cc1ccc(/C=C2/CNC/C(=C/c3ccc(C)cc3)C2=O)cc1	103.7*	37.9	-90.2	91.0*	55.1*	80.4*
CCC(=O)N1CC2(C1)CN(S(C)(=O)=O)[C@H](CO)c1[nH]c3cc(OC)ccc3c12	·	·	·	·	0.7	·
COc1cc(N(C)C)c([N+](=O)[O-])cc1C(=O)N1CCN(Cc2ccccc2)CC1	-2.4	12.2	2.8	3.8	-1.5	50.7*
O=C(O)c1cc(NN=C2c3ccccc3-c3ccccc32)ccc1Cl	-11.2	-6.0	10.5	-12.0	-2.9	3.4
O=C(CC1CC1)Nc1ccc2c(c1)[C@H]1C[C@H](CC(=O)N3CCc4ccccc4C3)O[C@H](CO)[C@H]1O2	·	·	·	·	-7.7	·
CSc1nnc(NC(=O)c2nc(S(=O)(=O)Cc3cccc(C)c3)ncc2Cl)s1	94.3*	46.2	-81.0	81.0*	-7.5	?
N/C(=N/OC(=O)c1ccccc1Cl)c1ncc([N+](=O)[O-])s1	50.4*	0.7	·	19.4	·	-20.9
